Measured values taken from the supplement of paper PMC7393113.
Structures can show the parent of a compound that is named as a salt. ± gives the standard deviation of the averaged measurements.

These compounds were tested on iBMDM (immortalised mouse bone-marrow-derived macrophages), LPS-stimulated (assay: mitochondrial superoxide (MitoSOX fluorescence) fold increase over unstimulated control; higher = more LPS-induced mitochondrial ROS (less inhibition)). Settings: inhibitor concentration: 500 nM; LPS: 100 ng/ml; time after LPS: 1 h.
Outline: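 Immortalised mouse bone-marrow-derived macrophages in black 96-well plates were kept in phenol-red-free 1% FCS/DMEM for 20 h, pretreated 30 min with kinase inhibitors (500 nM), loaded with 1 μM MitoSox for 10 min and then given LPS (100 ng/ml). Fluorescence at excitation/emission 510/580 nm was read on a ClarioStar plate reader every 60 min for 4 h, with wells in triplicate. Mitochondrial superoxide is given as fold induction over untreated macrophages, averaged across replicates.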
Compound Cc1c(NC(=O)OC[C@@H]2COCCN2)cn2ncnc(Nc3ccc4c(cnn4Cc4cccc(F)c4)c3)c12 has a mitochondrial superoxide of 1.57 ± 0.034. CN(C)C/C=C/C(=O)Nc1cc2c(Nc3ccc(F)c(Cl)c3)ncnc2cc1O[C@H]1CCOC1 [Afatinib (BIBW2992)] was tested, and the mitochondrial superoxide was 1.54 ± 0.068. Work on O=c1c(O)c(-c2ccc(O)c(O)c2)oc2cc(O)cc(O)c12 [Quercetin] yielded a mitochondrial superoxide of 1.31 ± 0.046. O=S(=O)(c1cccc2cnccc12)N1CCCNCC1 [Fasudil (HA-1077) HCl] was tested, and the mitochondrial superoxide was 1.03 ± 0.023. In the case of NC(=O)c1ncn([C@@H]2O[C@H](CO)[C@@H](O)[C@H]2O)c1N [Acadesine], the mitochondrial superoxide is reported as 1.108 ± 0.0017. In the case of CN1CCC(CNc2ccc3ncc(-c4cccc(OC(F)(F)F)c4)n3n2)CC1 [SGI-1776 free base], the mitochondrial superoxide is reported as 1.13 ± 0.048. For COc1cc(Nc2c(C#N)cnc3cc(OCCCN4CCN(C)CC4)c(OC)cc23)c(Cl)cc1Cl [Bosutinib (SKI-606)], the mitochondrial superoxide was 1.58 ± 0.017. For COc1cc2ncnc(Nc3ccc(F)c(Cl)c3)c2cc1NC(=O)/C=C/CN1CCCCC1, the mitochondrial superoxide was 1.22 ± 0.031. Cc1cc(Nc2ncc(Cl)c(Nc3ccccc3S(=O)(=O)C(C)C)n2)c(OC(C)C)cc1C1CCNCC1 showed a mitochondrial superoxide of 1.2 ± 0.013. CS(=O)(=O)N1CCc2c(-c3cnc(N)nc3)nc(N3CCOCC3)nc21 was tested, and the mitochondrial superoxide was 1.31 ± 0.047. Compound CCc1ccc(/C=C2/SC(=S)NC2=O)cc1 has a mitochondrial superoxide of 1.137 ± 0.0067. Cc1ccc(C(=O)Nc2ccc(CN3CCN(C)CC3)c(C(F)(F)F)c2)cc1C#Cc1cnc2[nH]ncc2c1 gave a mitochondrial superoxide of 1.42 ± 0.049. Work on CS(=O)(=O)CCNCc1ccc(-c2ccc3ncnc(Nc4ccc(OCc5cccc(F)c5)c(Cl)c4)c3c2)o1 yielded a mitochondrial superoxide of 1.6 ± 0.073. Compound CCC[C@H](NC(=O)/C(C#N)=C/c1cccc(Br)n1)c1ccccc1 [Degrasyn (WP1130)] has a mitochondrial superoxide of 1.18 ± 0.047. Work on Cn1cnc2c(F)c(Nc3ccc(Br)cc3Cl)c(C(=O)NOCCO)cc21 [Selumetinib (AZD6244)] yielded a mitochondrial superoxide of 1.45 ± 0.037. CC(C)n1nc(-c2ccc3oc(N)nc3c2)c2c(N)ncnc21 gave a mitochondrial superoxide of 1.34 ± 0.018. With CC(C)(C)n1nc(-c2ccc(Cl)cc2)c2c(N)ncnc21 the mitochondrial superoxide was 1.11 ± 0.019. CNC(=O)c1nn(C)c2c1C(C)(C)Cc1cnc(Nc3ccc(N4CCN(C)CC4)cc3)nc1-2 gave a mitochondrial superoxide of 1.31 ± 0.016. Cc1ccc(Nc2nccc(N(C)c3ccc4c(C)n(C)nc4c3)n2)cc1S(N)(=O)=O was tested, and the mitochondrial superoxide was 1.46 ± 0.059. For C[C@@H](Oc1cc(-n2cnc3ccc(CN4CCN(C)CC4)cc32)sc1C(N)=O)c1ccccc1C(F)(F)F, the mitochondrial superoxide was 1.12 ± 0.059. In the case of COc1cccc2cc(-c3nc([C@H]4CC[C@H](C(=O)O)CC4)n4ncnc(N)c34)[nH]c12, the mitochondrial superoxide is reported as 1.3 ± 0.046. Compound Nc1cccc(-c2cc3c(Oc4cccc(O)c4)ncnc3[nH]2)c1 has a mitochondrial superoxide of 1.06 ± 0.059. Cc1cc(Nc2ncnc3ccc(-c4ccc(CNCCS(C)(=O)=O)o4)cc23)ccc1Oc1ccn2ncnc2c1 [HER2-Inhibitor-1] gave a mitochondrial superoxide of 1.26 ± 0.072. Compound O=c1ncn2nc(Sc3ccc(F)cc3F)ccc2c1-c1c(Cl)cccc1Cl has a mitochondrial superoxide of 1.16 ± 0.045. Nc1ncnc2c1c(-c1cccc(OCc3ccccc3)c1)cn2C1CC(CN2CCC2)C1 (centres undefined) was tested, and the mitochondrial superoxide was 1.36 ± 0.069. CS(=O)(=O)c1ccc(-c2cnc(N)c(C(=O)Nc3ccccc3)n2)cc1 was tested, and the mitochondrial superoxide was 1.23 ± 0.053. Oc1cc(O)cc(/C=C/c2ccc(O)c(O)c2)c1 [Piceatannol] was tested, and the mitochondrial superoxide was 1.13 ± 0.0055. O=C1C(c2c(O)[nH]c3ccccc23)=Nc2ccccc21 [Indirubin] showed a mitochondrial superoxide of 1.22 ± 0.026. Work on N#Cc1ccc2[nH]c(O)c(-c3ccc(CN4CCOCC4)cn3)c2c1 yielded a mitochondrial superoxide of 1.08 ± 0.043. For COc1cc(N2CCC(N)CC2)ccc1Nc1ncc(Cl)c(-c2c[nH]c3ccccc23)n1, the mitochondrial superoxide was 1.21 ± 0.018. O=c1cc(N2CCOCC2)oc2c(-c3ccccc3)cccc12 showed a mitochondrial superoxide of 1.36 ± 0.075. For O=C1NC(=O)C(c2ccccc2[N+](=O)[O-])=C1Nc1ccc(O)c(Cl)c1, the mitochondrial superoxide was 1.12 ± 0.024. For N#CC(=C(/N)Sc1ccccc1N)/C(C#N)=C(\N)Sc1ccccc1N, the mitochondrial superoxide was 1.36 ± 0.043. CNC(=O)c1cc(Oc2ccc(NC(=O)Nc3cc(C(C)(C)C)nn3-c3ccc4ncccc4c3)c(F)c2)ccn1 [DCC-2036 (Rebastinib)] was tested, and the mitochondrial superoxide was 1.17 ± 0.012. Work on Cc1cc(Nc2cc(N3CCN(C)CC3)nc(/C=C/c3ccccc3)n2)n[nH]1 yielded a mitochondrial superoxide of 1.19 ± 0.044. For C=CC(=O)Nc1cccc(Sc2nc(Nc3ccc(N4CCN(C)CC4)cc3)ncc2Cl)c1, the mitochondrial superoxide was 1.24 ± 0.09. Work on COc1cc2ncnc(Nc3ccc(O)c(Br)c3)c2cc1OC yielded a mitochondrial superoxide of 1.04 ± 0.047.

Same assay, conditions: inhibitor concentration: 500 nM; LPS: 100 ng/ml; time after LPS: 2 h
Cc1c(NC(=O)OC[C@@H]2COCCN2)cn2ncnc(Nc3ccc4c(cnn4Cc4cccc(F)c4)c3)c12 was tested, and the mitochondrial superoxide was 1.74 ± 0.077. CN(C)C/C=C/C(=O)Nc1cc2c(Nc3ccc(F)c(Cl)c3)ncnc2cc1O[C@H]1CCOC1 [Afatinib (BIBW2992)] was tested, and the mitochondrial superoxide was 1.6 ± 0.047. Work on O=c1c(O)c(-c2ccc(O)c(O)c2)oc2cc(O)cc(O)c12 [Quercetin] yielded a mitochondrial superoxide of 1.35 ± 0.071. With O=S(=O)(c1cccc2cnccc12)N1CCCNCC1 [Fasudil (HA-1077) HCl] the mitochondrial superoxide was 1.12 ± 0.041. In the case of NC(=O)c1ncn([C@@H]2O[C@H](CO)[C@@H](O)[C@H]2O)c1N [Acadesine], the mitochondrial superoxide is reported as 1.2 ± 0.043. CN1CCC(CNc2ccc3ncc(-c4cccc(OC(F)(F)F)c4)n3n2)CC1 [SGI-1776 free base] gave a mitochondrial superoxide of 1.22 ± 0.052. Work on COc1cc(Nc2c(C#N)cnc3cc(OCCCN4CCN(C)CC4)c(OC)cc23)c(Cl)cc1Cl [Bosutinib (SKI-606)] yielded a mitochondrial superoxide of 1.66 ± 0.056. Work on COc1cc2ncnc(Nc3ccc(F)c(Cl)c3)c2cc1NC(=O)/C=C/CN1CCCCC1 yielded a mitochondrial superoxide of 1.48 ± 0.045. Cc1cc(Nc2ncc(Cl)c(Nc3ccccc3S(=O)(=O)C(C)C)n2)c(OC(C)C)cc1C1CCNCC1 showed a mitochondrial superoxide of 1.32 ± 0.033. CS(=O)(=O)N1CCc2c(-c3cnc(N)nc3)nc(N3CCOCC3)nc21 was tested, and the mitochondrial superoxide was 1.48 ± 0.024. CCc1ccc(/C=C2/SC(=S)NC2=O)cc1 gave a mitochondrial superoxide of 1.22 ± 0.042. Cc1ccc(C(=O)Nc2ccc(CN3CCN(C)CC3)c(C(F)(F)F)c2)cc1C#Cc1cnc2[nH]ncc2c1 showed a mitochondrial superoxide of 1.53 ± 0.032. CS(=O)(=O)CCNCc1ccc(-c2ccc3ncnc(Nc4ccc(OCc5cccc(F)c5)c(Cl)c4)c3c2)o1 was tested, and the mitochondrial superoxide was 1.72 ± 0.07. With CCC[C@H](NC(=O)/C(C#N)=C/c1cccc(Br)n1)c1ccccc1 [Degrasyn (WP1130)] the mitochondrial superoxide was 1.34 ± 0.032. Work on Cn1cnc2c(F)c(Nc3ccc(Br)cc3Cl)c(C(=O)NOCCO)cc21 [Selumetinib (AZD6244)] yielded a mitochondrial superoxide of 1.51 ± 0.031. Compound CC(C)n1nc(-c2ccc3oc(N)nc3c2)c2c(N)ncnc21 has a mitochondrial superoxide of 1.57 ± 0.055. CC(C)(C)n1nc(-c2ccc(Cl)cc2)c2c(N)ncnc21 gave a mitochondrial superoxide of 1.23 ± 0.074. In the case of CNC(=O)c1nn(C)c2c1C(C)(C)Cc1cnc(Nc3ccc(N4CCN(C)CC4)cc3)nc1-2, the mitochondrial superoxide is reported as 1.38 ± 0.086. With Cc1ccc(Nc2nccc(N(C)c3ccc4c(C)n(C)nc4c3)n2)cc1S(N)(=O)=O the mitochondrial superoxide was 1.563 ± 0.0056. Compound C[C@@H](Oc1cc(-n2cnc3ccc(CN4CCN(C)CC4)cc32)sc1C(N)=O)c1ccccc1C(F)(F)F has a mitochondrial superoxide of 1.22 ± 0.025. COc1cccc2cc(-c3nc([C@H]4CC[C@H](C(=O)O)CC4)n4ncnc(N)c34)[nH]c12 showed a mitochondrial superoxide of 1.39 ± 0.018. Work on Nc1cccc(-c2cc3c(Oc4cccc(O)c4)ncnc3[nH]2)c1 yielded a mitochondrial superoxide of 1.17 ± 0.022. Cc1cc(Nc2ncnc3ccc(-c4ccc(CNCCS(C)(=O)=O)o4)cc23)ccc1Oc1ccn2ncnc2c1 [HER2-Inhibitor-1] was tested, and the mitochondrial superoxide was 1.34 ± 0.074. For O=c1ncn2nc(Sc3ccc(F)cc3F)ccc2c1-c1c(Cl)cccc1Cl, the mitochondrial superoxide was 1.21 ± 0.014. Nc1ncnc2c1c(-c1cccc(OCc3ccccc3)c1)cn2C1CC(CN2CCC2)C1 (centres undefined) showed a mitochondrial superoxide of 1.48 ± 0.037. In the case of CS(=O)(=O)c1ccc(-c2cnc(N)c(C(=O)Nc3ccccc3)n2)cc1, the mitochondrial superoxide is reported as 1.46 ± 0.052. Oc1cc(O)cc(/C=C/c2ccc(O)c(O)c2)c1 [Piceatannol] showed a mitochondrial superoxide of 1.15 ± 0.013. O=C1C(c2c(O)[nH]c3ccccc23)=Nc2ccccc21 [Indirubin] was tested, and the mitochondrial superoxide was 1.34 ± 0.073. With N#Cc1ccc2[nH]c(O)c(-c3ccc(CN4CCOCC4)cn3)c2c1 the mitochondrial superoxide was 1.24 ± 0.097. COc1cc(N2CCC(N)CC2)ccc1Nc1ncc(Cl)c(-c2c[nH]c3ccccc23)n1 showed a mitochondrial superoxide of 1.27 ± 0.025. Work on O=c1cc(N2CCOCC2)oc2c(-c3ccccc3)cccc12 yielded a mitochondrial superoxide of 1.41 ± 0.086. Compound O=C1NC(=O)C(c2ccccc2[N+](=O)[O-])=C1Nc1ccc(O)c(Cl)c1 has a mitochondrial superoxide of 1.45 ± 0.084. In the case of N#CC(=C(/N)Sc1ccccc1N)/C(C#N)=C(\N)Sc1ccccc1N, the mitochondrial superoxide is reported as 1.4 ± 0.048. In the case of CNC(=O)c1cc(Oc2ccc(NC(=O)Nc3cc(C(C)(C)C)nn3-c3ccc4ncccc4c3)c(F)c2)ccn1 [DCC-2036 (Rebastinib)], the mitochondrial superoxide is reported as 1.33 ± 0.075. In the case of Cc1cc(Nc2cc(N3CCN(C)CC3)nc(/C=C/c3ccccc3)n2)n[nH]1, the mitochondrial superoxide is reported as 1.21 ± 0.011. C=CC(=O)Nc1cccc(Sc2nc(Nc3ccc(N4CCN(C)CC4)cc3)ncc2Cl)c1 showed a mitochondrial superoxide of 1.26 ± 0.035. COc1cc2ncnc(Nc3ccc(O)c(Br)c3)c2cc1OC was tested, and the mitochondrial superoxide was 1.04 ± 0.082.
